Values without a mark were called inactive. The rule behind the calls is not given here.
Target: Integrin alpha-4 (Homo sapiens) (UniProt P13612)
Test: VLA-4 ligand binding increase, concentration series – cell-based, LDV-FITC binding, flow cytometry, dose response (AID 703)
Conditions: Jurkat cells, active compounds read high

Sequence of Integrin alpha-4 (Homo sapiens) (P13612 whole entry, looked up): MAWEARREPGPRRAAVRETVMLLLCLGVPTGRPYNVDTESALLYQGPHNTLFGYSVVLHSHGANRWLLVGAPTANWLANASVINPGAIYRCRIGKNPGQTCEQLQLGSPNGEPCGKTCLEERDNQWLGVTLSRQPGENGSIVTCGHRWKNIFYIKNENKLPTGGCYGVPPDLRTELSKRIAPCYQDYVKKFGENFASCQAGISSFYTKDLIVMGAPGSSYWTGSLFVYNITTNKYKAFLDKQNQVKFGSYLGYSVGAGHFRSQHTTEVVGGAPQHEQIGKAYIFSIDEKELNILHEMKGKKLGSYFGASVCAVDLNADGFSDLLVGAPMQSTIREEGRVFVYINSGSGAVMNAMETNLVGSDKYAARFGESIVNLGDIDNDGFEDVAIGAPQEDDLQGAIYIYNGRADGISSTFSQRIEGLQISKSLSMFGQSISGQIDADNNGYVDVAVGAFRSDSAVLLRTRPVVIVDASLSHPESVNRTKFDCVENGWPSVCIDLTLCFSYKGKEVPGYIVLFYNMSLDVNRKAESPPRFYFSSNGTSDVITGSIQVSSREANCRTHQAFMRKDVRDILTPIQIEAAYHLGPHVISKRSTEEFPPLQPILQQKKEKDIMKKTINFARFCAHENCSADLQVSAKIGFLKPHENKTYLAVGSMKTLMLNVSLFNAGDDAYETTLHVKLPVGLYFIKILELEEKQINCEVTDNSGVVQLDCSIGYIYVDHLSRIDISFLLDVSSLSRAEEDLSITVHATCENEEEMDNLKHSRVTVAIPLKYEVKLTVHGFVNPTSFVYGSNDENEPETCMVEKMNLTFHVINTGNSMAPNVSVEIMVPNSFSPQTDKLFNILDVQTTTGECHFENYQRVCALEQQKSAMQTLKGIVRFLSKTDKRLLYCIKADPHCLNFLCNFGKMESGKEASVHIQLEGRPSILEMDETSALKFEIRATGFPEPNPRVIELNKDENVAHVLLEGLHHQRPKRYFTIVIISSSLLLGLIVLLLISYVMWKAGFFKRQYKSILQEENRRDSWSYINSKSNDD

`O=c1c2ccccc2[se]n1-c1ccccc1` showed an activation at 0 C of 0.

Reference: PubChem BioAssay AID703 (NMMLSC, 2007)
